PHOSPHO1 block – PubChem AID 1565. inhibition, % at 13.3 µM. Phosphoethanolamine/phosphocholine phosphatase (Homo sapiens), Q8TCT1. 1.1% of 290,000 active. recombinant PHOSPHO1, absorbance phosphatase assay; in the data active = inhibition above about 60%
Target sequence (Q8TCT1 whole entry, looked up): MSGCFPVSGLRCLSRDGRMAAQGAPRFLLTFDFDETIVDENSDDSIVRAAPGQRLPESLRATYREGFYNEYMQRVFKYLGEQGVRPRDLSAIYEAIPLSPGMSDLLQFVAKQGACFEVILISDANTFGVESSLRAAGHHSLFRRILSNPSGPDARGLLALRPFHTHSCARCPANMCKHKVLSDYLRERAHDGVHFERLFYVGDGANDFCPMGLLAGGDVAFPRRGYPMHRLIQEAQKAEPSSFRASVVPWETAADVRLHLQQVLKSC
GASC-1 inh – inhibitors of GASC-1 histone demethylase, primary screen, biochemical, fluorescence, DELFIA europium | Lysine-specific demethylase 4C (Homo sapiens), Q9H3R0 | GST-JMJD2C(1-420) H3K9me3 demethylation | inhibition, % at 2.35 µM | 0.069% of 330,000 active | AID 2099, 2009;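 active = more than half of a compound's replicate wells show inhibition beyond 50%, single wells judged on their own value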;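 also: signal counts dimethyl H3K9 product captured on neutravidin plate; 0% = median of DMSO wells and 100% = 0.3 times that DMSO median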
SUMO Mot1 rescue – yeast Mot1-301 growth rescue at high temperature, primary screen, SUMOylation pathway inhibitor project, S. cerevisiae, ATP luminescence, 38.5C. S. cerevisiae Mot1-301 growth rescue; percent above DMSO median, 100 means doubled. growth rescue, % at 18.8 µM. 1% of 320,000 active. AID 2716, 2010;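 active = every valid replicate shows activation above 250% relative to neutral control wells; inactive = the rest, any valid replicate at or below 250%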;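 also: OY570 slx delta 5 strain wells were the positive control but not used for scaling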
p-CIP stab down – p/CIP-EGFP fusion destabilizers, primary screen, fluorescence, F442A cells; 16 h; decrease of EGFP signal, % at 10 µM; 0.01% of 290,000 active;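 active = EGFP signal decrease of at least 30% at 10 µM or well 3 SD below plate mean, unless failing retest; inactive = the rest, including hits failing retest or dose response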
HDAC3 inh – HDAC3 deacetylase inhibitors, primary screen, biochemical, fluorescence, cell-free homogeneous. recombinant HDAC3, fluorogenic peptide/trypsin coupled. inhibition, % at 8.3 µM. Histone deacetylase 3 (Homo sapiens), O15379. 0.15% of 320,000 active; in the data active = inhibition above about 26%, passing the limit was not always enough
PvdQ acylase – P. aeruginosa PvdQ acylase inhibitors, primary screen, biochemical, fluorescence, plate reader and imaging, single point; 0.063% of 340,000 active; AID 488965, 2010; inhibition, % at 10 µM; purified PvdQ acylase; PvdQ acylase [Pseudomonas aeruginosa LESB58]; in the data active = inhibition above about 30%, passing the limit was not always enough;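 also: 0% = vehicle neutral wells and 100% = reference inhibitor wells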
* marks the source's active call; other numbers are inactive results. Most compounds without a hit are left out; they make up all but 2.2% or so of the library.

For Cc1cc(=O)[nH]c(N=N/C(=N/Nc2ccc(O)cc2)c2ccccc2)n1 the results were PHOSPHO1 block 92*, GASC-1 inh 8, SUMO Mot1 rescue -17, p-CIP stab down -41, HDAC3 inh 2 and PvdQ acylase 4.
For O=C(Nc1cccc(F)c1)c1ccc2c(c1)OCCO2 the results were PHOSPHO1 block 10, GASC-1 inh -10, SUMO Mot1 rescue 479*, p-CIP stab down -12, HDAC3 inh 4 and PvdQ acylase 1.
O=C(/C=C/c1cccc([N+](=O)[O-])c1)NCCSCc1ccccc1Cl was read as PHOSPHO1 block -7, GASC-1 inh 3, SUMO Mot1 rescue 5, p-CIP stab down -12, HDAC3 inh 1 and PvdQ acylase 21.
CC(C)c1ccc(-n2cnn(-c3ncccc3[N+](=O)[O-])c2=O)cc1 was read as PHOSPHO1 block -1, GASC-1 inh -5, SUMO Mot1 rescue -24, p-CIP stab down 18, HDAC3 inh 1 and PvdQ acylase -16.
`Cc1ccc(-c2ccc(S(=O)(=O)Nc3cccnc3)cc2)cc1` gave PHOSPHO1 block 23, GASC-1 inh 3, SUMO Mot1 rescue 112, p-CIP stab down -18, HDAC3 inh -3 and PvdQ acylase 21.
For S=c1nc(-c2ccc(Cl)cc2)[nH][nH]1 the results were PHOSPHO1 block 28, GASC-1 inh 62, SUMO Mot1 rescue -1, p-CIP stab down -7, HDAC3 inh 11 and PvdQ acylase -5.
COc1cc(C(=O)N/N=C/c2coc3ccc(Cl)cc3c2=O)ccc1O was read as PHOSPHO1 block 9, GASC-1 inh -8, SUMO Mot1 rescue 512, p-CIP stab down 12, HDAC3 inh 96* and PvdQ acylase 1.
For CC(C)CN1CCN(C(=O)CCc2nnc(Cc3c[nH]c4ccccc34)o2)[C@@H](C)C1=O the results were PHOSPHO1 block 66*, GASC-1 inh 7, SUMO Mot1 rescue -15, p-CIP stab down -10, HDAC3 inh 1 and PvdQ acylase -13.
Screening CCn1c(-c2cc(OC)c(OC)c(OC)c2)n[nH]c1=S returned PHOSPHO1 block -37, GASC-1 inh 14, SUMO Mot1 rescue -6, p-CIP stab down -9, HDAC3 inh 0 and PvdQ acylase -1.
Screening COC(=O)c1sccc1NC(=O)Nc1cccc(C)c1C returned PHOSPHO1 block 61*, GASC-1 inh 1, SUMO Mot1 rescue 4, p-CIP stab down -2, HDAC3 inh 7 and PvdQ acylase -14.
`Cc1ccc(NC(=O)C/C(N)=N/O)cc1C` gave PHOSPHO1 block 69*, GASC-1 inh inactive, SUMO Mot1 rescue 11, p-CIP stab down -14, HDAC3 inh -3 and PvdQ acylase -6.
`CCN(CC)c1ccc(NC(=O)c2ccccc2F)cc1S(=O)(=O)Nc1ccccc1OC` gave PHOSPHO1 block 64*, GASC-1 inh 2, SUMO Mot1 rescue -2, p-CIP stab down -17, HDAC3 inh -1 and PvdQ acylase 15.
CC1CCCN(C(=O)CN(C)S(=O)(=O)c2ccc3c(c2)c(=O)n(C)c(=O)n3C)C1 (centres undefined) was read as PHOSPHO1 block 60, GASC-1 inh -5, SUMO Mot1 rescue -1, p-CIP stab down -19, HDAC3 inh -2 and PvdQ acylase 4.
For Cc1c(NC(=O)COC(=O)c2ccccc2Cl)c(=O)n(-c2ccccc2)n1C the results were PHOSPHO1 block 36, GASC-1 inh -3, SUMO Mot1 rescue 43, p-CIP stab down 8, HDAC3 inh 6 and PvdQ acylase -8.
Screening O=C(NCc1cnn(-c2ccc(F)cc2)c1)C1CCC(=O)N(C2CC2)C1 (centres undefined) returned PHOSPHO1 block 61*, GASC-1 inh 16, SUMO Mot1 rescue -4, p-CIP stab down -12, HDAC3 inh -12 and PvdQ acylase -3.
Cc1ccc(NC(=O)C2CCN(c3ncnc4c3nc3n4CCCCC3)CC2)nc1 was read as PHOSPHO1 block 15, GASC-1 inh -4, SUMO Mot1 rescue 17, p-CIP stab down -7, HDAC3 inh 1 and PvdQ acylase -7.
Screening O=C(COC(=O)CC1CCCCC1)Nc1c(Cl)cccc1Cl returned GASC-1 inh 9, SUMO Mot1 rescue 21, HDAC3 inh -6 and PvdQ acylase -4.

Screening data as filed in PubChem.
